Screening data: PubChem, National Center for Advancing Translational Sciences (NCATS)
This excerpt belongs to a sample that is enriched for hits.
ALOX12 inh – inhibitors of human 12S-lipoxygenase ALOX12; Potency, µM (highest dose often 108 µM), without a hit: top-dose activity change, negative = inhibition, hits mostly inhibitors; AID 1671190; 580,000 tested, 1.1% active; purified 12hLO, xylenol orange hydroperoxide absorbance; P18054; further: potency means the concentration at half of the fitted maximal effect
Target sequence (P18054 whole entry, looked up): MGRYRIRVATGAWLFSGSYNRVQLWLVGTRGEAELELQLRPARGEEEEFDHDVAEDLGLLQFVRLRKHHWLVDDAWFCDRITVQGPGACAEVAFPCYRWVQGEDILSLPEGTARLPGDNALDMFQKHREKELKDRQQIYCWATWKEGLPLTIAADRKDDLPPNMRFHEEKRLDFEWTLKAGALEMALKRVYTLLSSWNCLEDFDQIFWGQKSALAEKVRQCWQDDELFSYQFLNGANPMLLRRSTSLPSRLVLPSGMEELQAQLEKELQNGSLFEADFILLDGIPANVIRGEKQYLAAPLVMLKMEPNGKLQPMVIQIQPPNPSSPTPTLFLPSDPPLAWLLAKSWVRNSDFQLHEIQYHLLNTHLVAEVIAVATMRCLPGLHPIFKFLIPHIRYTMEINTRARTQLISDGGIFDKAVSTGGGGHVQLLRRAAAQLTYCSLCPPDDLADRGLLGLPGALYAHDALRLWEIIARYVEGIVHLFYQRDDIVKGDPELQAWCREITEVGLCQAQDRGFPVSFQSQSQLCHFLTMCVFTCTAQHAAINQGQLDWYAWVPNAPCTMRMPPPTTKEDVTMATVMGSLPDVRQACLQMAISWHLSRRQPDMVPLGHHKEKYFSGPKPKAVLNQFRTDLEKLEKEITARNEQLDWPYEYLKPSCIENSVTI
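Purified human 12hLO at 150 nM in 25 mM Hepes, 0.01% Triton X-100, pH 7.0, preincubated 15 min at room temperature with compound. Reaction started with 40 uM arachidonic acid, 30 min at room temperature. Hydroperoxide measured by Fe-xylenol orange, 573/405 nm absorbance ratio.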
DT40 TDP1 no CPT – qHTS for Inhibitors of human tyrosyl-DNA phosphodiesterase 1 (TDP1): qHTS in cells in absence of CPT; DT40 Tdp1-/- hTDP1 cells, no CPT, ATP luminescence, 48 h; Potency, µM (doses to about 46.2 µM), without a hit: top-dose activity change, negative = growth inhibition, usual class: inhibitors; 420,000 tested, 15% active; AID 686978, 2013; further: potency means the concentration at half of the fitted maximal effect; nearly all actives have a fitted effect of over 55% in size
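Chicken DT40 Tdp1-/- cells stably complemented with human TDP1 were seeded at 400 cells/well with DMSO in place of 20 nM camptothecin. After compound pinning, cells grew at least 48 hr at 37 °C; viability read by CellTiter-Glo luminescence.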
HT1080 IDH1KD tx – kills HT-1080 cells with IDH1 knockdown. HT-1080 IDH1 knockdown viability, ATP luminescence, 48 h. Potency, µM (doses to about 46.1 µM), for the others: at the highest dose activity, negative = toxicity, usual class: cytotoxic. 360,000 tested, 2% active;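 further: potency means the concentration at half of the fitted maximal effect; 0% = DMSO wells and -100% = cell-free medium wells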
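Assay cells: HT-1080 with IDH1 knockdown, 750 per well, RPMI/5% FBS. Exposure: 48 h at 37 °C following 2 h pre-incubation. Read: CellTiter-Glo luminescence; fitted concentration-response, curve class assigned.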
IL-1B inflam inh – inflammasome signaling inhibition, IL-1 beta readout; THP-1 LPS/ATP IL-1B secretion, AlphaLISA, 16 h; stronger effect = lower value; activity change, % at 57.5 µM; 360,000 tested, 4.7% active; in the data active means activity change below about -50%; inconclusive means mostly about -30% to -49%
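THP-1 cells pretreated 1 hr with compounds (up to 57.5 uM final), then stimulated with LPS (250 ng/mL final) plus ATP (1.25 mM final); secreted IL-1B measured by AlphaLISA after 16 hr, decreased signal indicating inhibition.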
HT1080-NT tox – kills 2HG-producing HT-1080-NT fibrosarcoma cells. HT-1080-NT fibrosarcoma viability, CellTiter-Glo ATP luminescence, 48 h. Potency, µM (top dose mostly 46.1 µM), for inactives: top-dose activity, negative = less viability, actives largely listed as cytotoxic. 360,000 tested, 1.6% active;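 further: NT is the 2HG producing partner of a matched IDH1 knockdown line; potency means the concentration at half of the fitted maximal effect; 0% = DMSO-treated cells and -100% = media-only wells without cells; nearly all actives have a fitted effect of over 55% in size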
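Viability of the 2HG-overproducing fibrosarcoma line after 48 hours of compound exposure at 37 degrees C was determined by luminescence with CellTiter-Glo, and concentration-effect curves were then fitted and categorized.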
DT40 TDP1 CPT – growth inhibition of DT40 Tdp1-/-;hTDP1 cells with camptothecin (screen for TDP1 inhibitors); Potency, µM (highest dose often 46.2 µM), for inactives: at the highest dose activity change, negative = growth inhibition, hits mostly inhibitors; chicken DT40 Tdp1-/-;hTDP1 cells + 20 nM CPT, ATP luminescence, 48 h; 420,000 tested, 12% active; further: potency means the concentration at half of the fitted maximal effect; nearly all actives have a fitted effect of over 55% in size
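Cell growth measured by CellTiter-Glo luminescence after a minimum 48 h, 37 C compound exposure with 20 nM CPT in Tdp1-knockout DT40 cells stably expressing hTDP1, seeded 400/well; qHTS titration format.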
An asterisk follows results filed as active; i = inactive; u = inconclusive; x = no result shown; ! = not active in a repeat; [ ] = dose if it differs, or a comment. Unless noted, the call rests on the fitted dose curve; in most records, active means well fitted curve in the direction sought with a large enough effect; inconclusive means small, poorly fitted or top-dose-only effect, or another doubt; inactive means no such curve, though single readings can be large; an effect the other way counts as inactive or inconclusive. Unless noted, on the % scale 0 is the no-effect control and ±100 the full control effect.

SMILES | ALOX12 inh | DT40 TDP1 no CPT | HT1080 IDH1KD tx | IL-1B inflam inh | HT1080-NT tox | DT40 TDP1 CPT
CC(=O)c1ccc(NC(=O)Cn2c3ncccc3c(=O)n2-c2ccc(C)cc2)cc1 | -19% | 16µM* | x | x | x | 16µM*
CCCCC1=NN(C(=O)c2ccco2)C(O)(C(F)(F)F)C1 (stereo not drawn) | -7% | 0.52µM* | u | 42 | -25% | 0.52µM*
FC(F)Oc1ccccc1/C=N/n1cnc2ccccc21 | 1% | 18µM* | -2% | 14 | -5% | u
COc1cccc(NC(=O)COC(=O)c2cc3c(C)nn(-c4ccc(F)cc4)c3s2)c1 | 30% | x | x | x | x | x
Cc1ccc(OCc2nc3ccccc3n2CCOc2ccc(Cl)cc2)cc1 | -17% | 18µM* | x | x | x | u
O=C(/C=C/c1ccc(N2CCCCC2)c([N+](=O)[O-])c1)c1ccc(S(=O)(=O)N2CCCC2)cc1 | -3% | 9.2µM* | 3% | 6 | 7% | 9.2µM*
Cc1ccccc1-c1nc2cc(Cl)ccc2c(=O)o1 | u | 16µM* | -3% | 0 | 0% | u
O=C(NCc1ccccc1Cl)c1ccc2c(c1)N(Cc1ccccc1)CCS2 | u | 18µM* | x | x | x | 13µM*
CCOC(=O)c1ccc(NC(=O)CC2C(=O)OCCN2CC)cc1 (stereo not drawn) | -12% | 21µM* | 15% | 0 | 23% | 21µM*
CCc1cccc(NC(=S)N(CCC(C)C)C(C)c2cccs2)c1 (stereo not drawn) | 40µM* | x | x | x | x | x
CCOC(=O)N1CCN(S(=O)(=O)c2ccc(C)cc2)C1c1ccccc1 (stereo not drawn) | 1% | u | -6% | -14 | -15% | u
COCCNC(=O)N1CCN(c2oc(-c3ccco3)nc2C#N)CC1 | -17% | x | x | x | x | x
CC(C)(C)c1ccc(C(=O)NCCCNC(=O)c2cc3ccccc3[nH]2)cc1 | -12% | x | x | x | x | x
CC1CCN(C(=O)CN(c2cc(Cl)cc(Cl)c2)S(=O)(=O)c2ccccc2)CC1 | 6% | x | x | x | x | x
Cc1c(C(=O)NCc2ccccc2C(F)(F)F)sc(=O)n1Cc1ccc(Cl)c(Cl)c1 | 2% | u | -20% | -72* | u | u
CC(c1ccncn1)N(C)Cc1nc(-c2ccc(C(F)(F)F)cc2)no1 (stereo not drawn) | 0% | u | 7% | 0 | 1% | 18µM*
CCOC(=O)c1ccc(Nc2nc3nonc3nc2Nc2cccc(C)c2C)cc1 | -14% | 2.1µM* | x | x | x | 2.6µM*
COc1ccc(C(=O)Nc2ccccc2N2CCOCC2)cc1S(=O)(=O)N1CCOCC1 | 174% | u | 9% | 0 | 16% | u
Cc1ccc(-c2[nH]c3ccccc3c2SCCNC(=O)c2cc3ccccc3oc2=O)cc1 | -15% | u | u | 0 | u | u
Cc1ccc(C)c(NC(=O)Cn2nnc(C(=O)NCc3cccs3)c2N)c1 | -5% | u | 23µM* | 22 | u | u
CC(C)OC(=O)c1ccc(N2CCN(c3ccccc3F)CC2)nc1 | -2% | 18µM* | -20% | 19 | -17% | u
Cc1ccccc1Nc1cc(C)c2c(O)cccc2n1 | -4% | u | -6% | -87* | -18% | u
COc1cccc(C(=O)/C=C/c2ccc(N3CCCCC3)c([N+](=O)[O-])c2)c1 | -4% | u | u | -96* | u | 18µM*
CS(=O)(=O)N1CCn2cc(C(=O)Nc3ccc(Cl)cc3Cl)nc2C1 | -2%[6.33 µM] | x | x | x | x | x
O=S(=O)(c1ccc(F)c(F)c1)N1CCN(Cc2cccc3cccnc23)CC1 | 7% | x | x | x | x | x
SMILES | ALOX12 inh | DT40 TDP1 no CPT | HT1080 IDH1KD tx | IL-1B inflam inh | HT1080-NT tox | DT40 TDP1 CPT
N#Cc1ccccc1NC(=O)CCN1CCCN(Cc2cccs2)CC1 | -4% | x | x | x | x | x
O=c1[nH]c2ccccc2n2c(C(F)(F)F)nnc12 | 1% | -3% | 6% | 20 | 5% | -4%
Cc1noc(C)c1-c1nc(Nc2ccc(F)cc2)c2ccccc2n1 | 22µM* | 2% | x | x | x | -16%
O=C(Nc1ccc2oc(-c3ccncc3)nc2c1)c1cccc(Cl)c1 | 5% | x | x | x | x | x
COc1ccc(OC)c(NC(=O)CSc2nc(-c3ccccc3)nc3c2COC(C)(C)C3)c1 | 4% | x | x | x | x | x
Cn1ncc(Cl)c1C(=O)NCc1ccc(Cl)cc1 | -14% | 8.2µM* | -5% | 26 | -1% | u
COc1cc(NC(=S)Nc2ccc(OC(F)F)cc2)cc(OC)c1 | u | -8% | -12% | -6 | -15% | -16%
CC(=O)c1c(C)[nH]c(C(=O)OCC(=O)Nc2sc3c(c2C#N)CCC(C)C3)c1C (stereo not drawn) | u | 23µM* | 26µM* | 13 | -9% | u
COc1ccc(-c2nc(CSCC(=O)N3CCOCC3)c(C)o2)cc1OC | 11% | x | x | x | x | x
CCN1C(=O)[C@@H]2[C@@H](c3ccc(-c4ccc5c(c4)OCO5)c(OC)c3)N3CCC[C@@]3(C(=O)OC)[C@@H]2C1=O | 11µM* | u | 3% | 3 | 6% | -10%
Cc1ncc(-c2ccc(S(=O)(=O)N3CCN(c4ccc(F)cc4)CC3)cc2)o1 | 38% | x | x | x | x | x
OC(CN1CCN(Cc2ccc3c(c2)OCO3)CC1)c1c[nH]c2ccccc12 (stereo not drawn) | 19% | u | 1% | u | -3% | 12µM*
O=[N+]([O-])c1ccc(NCCCN2CCOCC2)c([N+](=O)[O-])c1 | 3% | -24% | -4% | -5 | -20% | 24%
Nc1nc2ccccc2n1CCOc1ccc(F)cc1 | 9% | 23µM* | u | -51* | u | u
COc1cc(C(=O)NCC(c2cccnc2)N2CCc3ccccc3C2)cc(OC)c1OC (stereo not drawn) | 2% | u | x | x | x | u
CC1Cc2ccccc2N1C(=O)CSc1nnc2c(n1)[nH]c1ccccc12 (stereo not drawn) | -1% | 21µM* | -29% | 26 | u | u
CC(C)(C)C1CCC(C(=O)Nc2nccs2)CC1 (stereo not drawn) | 12% | 23µM* | 11% | 20 | 11% | u
O=C(Nc1ccccc1)N1CCc2nc(C3CC3)nc(-c3ccc(Cl)cc3)c2C1 | 17% | x | x | x | x | x
CC(=Nc1ccccc1)C1=C(O)C(Cc2cccc(F)c2)NC1=O (stereo not drawn) | u | 0.1µM* | u | 71 | 0.026µM* | 0.0058µM*
CN(C)CCCN(C(=O)c1cc(Cl)sc1Cl)c1nc2cc3c(cc2s1)OCO3 | u | -25% | u | u | u | -41%
COC(=O)c1ccc(NC(=O)CCc2c(C)[nH]n(-c3ccc(F)cc3)c2=O)cc1 | 17% | x | x | x | x | x
Cc1ccc2nc(C)c(C(=O)NCC(=O)Nc3c(C)cccc3C)cc2c1 | 21% | x | x | x | x | x
COCCN1C(=O)c2ccccc2C(C(=O)Nc2ccc(C(C)=O)cc2)C12CCCC2 (stereo not drawn) | -6% | x | x | x | x | x
